Most compounds without a hit are left out; they make up all but 12% or so of the library.
Pf growth 96h: Primary qHTS for delayed death inhibitors of the malarial parasite plastid, 96 hour incubation; 320,000 compounds, 6.9% hits; AID 504834, 2011; P. falciparum luciferase reporter growth, 96 h; Potency, µM (top dose mostly 28.7 µM), for the others: at the top dose activity change, negative = inhibition, usual class: inhibitors; also: % is scaled to controls: 0 for no effect and ±100 for the full control effect
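Readout is luminescence from an integrated firefly luciferase in P. falciparum. Red cells, 2% hematocrit and 0.05% parasitemia final, were cultured with compound through two parasite generations (96 hours) at 37 C, 5% CO2.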
AMA1 RON2 block: qHTS for Inhibitors of AMA1-RON; Towards Development of Antimalarial Drug Lead: Primary Screen | AlphaScreen AMA1-biotinylated RON2 peptide binding | Potency, µM (series often up to 58.2 µM), without a hit: at the top dose activity change, negative = inhibition, actives largely listed as inhibitors | 360,000 compounds, 0.2% hits | AID 720542, 2013;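 also: 0% = vehicle wells and -100% = peptide control; nearly all actives have a fitted effect of over 45% in size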
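AMA1 (3D7) with his tag at 25 nM final met compounds first, then biotinylated RON2 peptide at 25 nM; detection used donor plus acceptor beads, 10 µg/mL apiece, read by AlphaScreen after 30 min at room temperature.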
Pf growth 48h: Primary qHTS for delayed death inhibitors of the malarial parasite plastid, 48 hour incubation | Potency, µM (highest dose often 28.7 µM), inactives show top-dose activity change, negative = inhibition, hits mostly inhibitors | 310,000 compounds, 5.9% hits | P. falciparum luciferase growth in erythrocytes, 48 h; also: % is scaled to controls: 0 for no effect and ±100 for the full control effect
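Compounds are pin-transferred into medium, infected erythrocytes (2% hematocrit, 0.1% parasitemia final) are added, and plates sit one parasite generation at 37 C in 5% CO2. Detection reagent is then added and luminescence measured.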
SARS PLpro yeast: qHTS of Yeast-based Assay for SARS-CoV PLP; 330,000 compounds, 0.19% hits; AID 485353, 2010; Potency, µM (titrated, usually from 32.9 µM), for inactives: top-dose activity, positive = growth rescue, hits mostly activators; S. cerevisiae expressing SARS-CoV PLpro, growth rescue; calls by dose curve; also: 0% is about no effect; nearly all actives have a fitted effect of over 55% in size
NS1 function inh: qHTS Assay for Inhibitors of Influenza NS1 Protein Function. Potency, µM (titrated, usually from 46.1 µM), inactives show top-dose activity, positive = more growth. 270,000 compounds, 0.4% hits. AID 2326, 2010; calls by dose curve; also: actives are rising curves; nearly all actives have a fitted effect of over 50% in size
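A cell-based growth assay was used: compounds that relieve NS1-induced slow growth of budding yeast raise OD600. Assay medium was yeast nitrogen base with ammonium sulphate and -URA supplement, pH 6.0, with 2% galactose.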
HCV inh: qHTS Assay for Inhibitors of Hepatitis C Virus (HCV); Huh7.5.1 HCVcc-Cre infection, luciferase reporter, 44 h; Potency, µM (doses to about 41.8 µM), without a hit: top-dose activity change, negative = inhibition, hits mostly inhibitors; 340,000 compounds, 3.4% hits; AID 651820, 2012; also: % is scaled to controls: 0 for no effect and ±100 for the full control effect
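After 44 h co-culture of compound, cells and HCVcc-Cre (~0.5 moi), substrate is added for 15 min at room temperature and luciferase measured over 15 sec. Cells were seeded at 1,000/well and pre-cultured 4 h.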
* = called active by the depositor; ? = inconclusive; · = not tested or not shown; [ ] = remark or other dose. Unless noted, calls follow the shape of the dose curve; as a rule, active = well fitted curve in the direction sought with a large enough effect; inconclusive = small, poorly fitted or top-dose-only effect, or another doubt; inactive = no such curve, though single readings can be large; an effect the other way counts as inactive or inconclusive. Potency is read from the fitted curve at half-maximal effect.

SMILES | Pf growth 96h | AMA1 RON2 block | Pf growth 48h | SARS PLpro yeast | NS1 function inh | HCV inh
COC(=O)C1=CN(C(C)C)C=C(C(=O)OC)C1c1cccc(OC)c1 | 122% | 44% | ? | -1% | -15% | 40%
COC(=O)Nc1sc2c(c1C(=O)NCc1ccco1)CCCC2 | ? | 0% | -17% | 1% | 4% | ?
c1ccc(-c2cc(-c3ccc(N4CCOCC4)cc3)nc3ccccc23)cc1 | 13µM* | 8% | ? | -10% | 6% | -11%
CC1CCCN(CCOCCOc2ccc(Cl)cc2Br)C1 (stereo unspecified) | 12µM* | -26% | 12µM* | -1% | -30% | -29%
c1ccc(-c2cc3c(N4CCCCC4)ncnc3s2)cc1 | 0% | 15% | -1% | -5% | · | ?
O=C1CC(c2ccsc2)c2cc3c(cc2N1)OCCO3 (stereo unspecified) | 12µM* | -5% | ? | -2% | -5% | ?
CSc1ccccc1C(=O)N1CCC2(CC1)CC(=O)c1ccccc1O2 | -20% | -2% | -12% | -1% | · | -13%[8.37 µM]
COc1cccc(Cn2nnc3c(=O)[nH]c(C4CCCN(C(=O)c5ccccc5Cl)C4)nc32)c1 (stereo unspecified) | 75% | 15% | ? | -6% | 12% | -11%
Cc1nn(C2CCS(=O)(=O)C2)c(C)c1C=O (stereo unspecified) | 20% | 0% | 29% | 1% | · | 12%
O=C(CNc1ccc(Br)cc1)Nc1cccc(S(=O)(=O)N2CCCC2)c1 | -51% | -3% | -85% | 0% | · | ?
C=CCNC(=S)NNC(=O)COc1ccc(Br)cc1 | 5.9µM* | 42% | 2% | ? | -13% | -2%
CC(=O)c1cccc(NC(=O)/C=C/c2ccc(S(=O)(=O)N3CCOCC3)cc2)c1 | · | -10% | · | 1% | · | ?
O=c1cc(Nc2ccc3c(c2)OCCO3)[nH]c(=O)n1C1CCCCC1 | 36% | 0% | 2.1µM* | 6% | 3% | ?
CCC(C)Sc1ccc([C@@H]2[C@H]3C(=O)N(CC)C(=O)[C@H]3[C@]3(C(=O)OC)CCCN23)cc1OC (stereo partly specified) | 10µM* | -16% | 12µM* | -5% | · | -2%
CC(C)C(c1nnnn1C1CCCC1)N1CCc2ccccc21 (stereo unspecified) | ? | -13% | ? | 2% | -21% | -6%
c1ccc(C[n+]2c(-c3ccccc3)csc2Nc2ccccc2)cc1 | 9.3µM* | -3% | ? | -3% | -6% | ?
COc1cc(CNc2ccc(N3CCCC3)cc2)ccc1OCc1ccccc1 | 8% | ? | 8.3µM* | -18% | -28% | ?
COc1ccccc1NS(=O)(=O)c1cccc(C(=O)NCC2(N3CCCCC3)CCCCC2)c1 | · | -13% | · | · | · | -17%
CCC(=O)Nc1ccc(OCC2CCCO2)cc1 (stereo unspecified) | 12µM* | 13% | 41% | ? | 28% | 6%
CCCCCn1c(NC(=O)c2ccco2)c(C(=O)OCC)c2nc3ccccc3nc21 | ? | -9% | ? | -4% | -4% | ?
Cc1cccc(-n2c(O)c(C=NCCCN3CCOCC3)c3ccccc3c2=O)c1 | ? | -4% | 7.4µM* | 0% | -1% | 9%
CC1(C(=O)NS(=O)(=O)c2ccc(F)cc2F)CCN1C(=O)CC1CCCCC1 (stereo unspecified) | · | 15% | · | · | · | ·
COc1ccc(C(=O)N/C(N)=N/c2nc3ccccc3o2)cc1 | ? | 69% | 42% | -5% | -1% | ?

Assay outcomes: PubChem BioAssay, National Center for Advancing Translational Sciences (NCATS)
